Each structure is given as a SMILES string. Records with an inconclusive call do not appear. Entries that show only a call come without a potency. Calls of active or inactive are those of the source. The call rests on the fitted dose curve.

Retinoic acid receptor RXR-alpha (Homo sapiens), sequence (P19793 whole entry, looked up): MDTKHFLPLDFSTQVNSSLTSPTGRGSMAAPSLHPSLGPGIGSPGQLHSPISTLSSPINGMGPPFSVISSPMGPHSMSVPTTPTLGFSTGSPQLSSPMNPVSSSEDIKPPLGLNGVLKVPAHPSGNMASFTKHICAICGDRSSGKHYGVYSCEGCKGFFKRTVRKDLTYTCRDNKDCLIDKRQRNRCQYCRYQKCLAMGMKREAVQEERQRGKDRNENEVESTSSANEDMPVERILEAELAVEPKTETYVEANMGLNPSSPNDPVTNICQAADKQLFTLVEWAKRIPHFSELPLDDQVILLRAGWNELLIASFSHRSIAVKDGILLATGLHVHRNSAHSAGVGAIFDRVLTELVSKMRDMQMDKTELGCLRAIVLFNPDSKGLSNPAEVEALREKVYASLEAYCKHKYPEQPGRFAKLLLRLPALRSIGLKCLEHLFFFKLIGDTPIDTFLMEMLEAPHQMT

The target in this experiment is Retinoic acid receptor RXR-alpha (Homo sapiens) (UniProt P19793). Description: qHTS assay to identify small molecule agonists of the RXR signaling pathway (AID 1159527). Further: nearly all actives have a fitted effect of over 35% in size. The following applies: HEK293T RXRa-UAS-bla, beta-lactamase ratio, 16 h; series mostly up to 76.8 µM. From the text:
U.S. Tox21 Program National Center for Advancing Translational Sciences [NCATS] NIH Chemical Genomics Center [NCGC] U.S. Environmental Protection Agency [EPA] National Institutes of Environmental Health Sciences [NIEHS] National Toxicology Program [NTP] U.S. Food and Drug Administration [FDA] Tox21 Assay Overview: The Retinoid X receptor (RXR), a nuclear hormone receptor expressed in liver, spleen, placenta, epidermis, central nervous system. These receptors are able to form homo and heterodimers with other nuclear receptors and due to this heterodimerizing ability, RXR functions as master regulators producing diverse physiological effects. Three subtypes of RXR exist; alpha, beta and gamma. Retinoid X receptor alpha (RXR-alpha) has potential roles in metabolic signaling pathways, skin alopecia, dermal cysts, cardiac development, insulin sensitization etc. Therefore screening environmental chemicals on RXR-alpha signaling can be used for the studies focused on such therapeutic applications. For quantification of RXR-alpha ligands signaling, GeneBLAzer RXR alpha-UAS-bla HEK 293T (Life Technologies, Carlsbad, CA) cells containing a beta-lactamase reporter-gene under control of Retinoid X receptor-alpha response element were used to screen Tox21 10K library.
Tox21 Assay Protocol Summary: RXR-alpha HEK 293T cells were dispensed at 2,000 cells/6 uL of assay medium containing 2% charcoal-stripped FBS using a Multidrop Combi (ThermoFisher Scientific, Waltham, MA) dispenser. The assay was performed in black wall/clear-bottom 1536-well plates (Greiner Bio-One North America Inc. Monroe, NC). 9-cis retinoic acid was used as a positive control in the agonist mode screen. After the assay plates were incubated at 37 C and 5% CO2 for 5 hr, 23 nL of compounds dissolved in DMSO, positive controls or DMSO only were transferred to the assay plate by a Pintool station (Kalypsys, San Diego, CA). The assay plates were incubated at 37 C and 5% CO2 for 16 hr. One uL of LiveBLAzer B/G FRET substrate (Life Technologies) was added using a Flying Reagent Dispenser (Aurora Discovery, San Diego, CA) and the plates were incubated at room temperature for 2 hr. Fluorescence intensity (405 nm excitation, 460/530 nm emission) was measured using an Envision plate reader (PerkinElmer, Shelton, CT).
(In qHTS, concentration-response curves come from the screen itself.)
For `C[C@H]1[C@H](NC(=O)/C(=N/OC(C)(C)C(=O)O)c2csc(N)n2)C(=O)N1S(=O)(=O)O` (stereo in doubt), the Potency entry is “inactive”.
As for `CC(=O)c1cnccn1`, the Potency entry is “inactive”.
In the case of `CCC(C(=O)NC(=O)NC(C)=O)c1ccccc1` (stereo not given), the Potency entry was “inactive”.
The entry for `CCOC(=O)COc1cc(-n2ncc(C(F)(F)F)c(C)c2=O)c(F)cc1Cl` is “inactive”; for `O=C1NC(=O)C2CC=CCC12` (stereo not given) it is “inactive”; for `NC(=O)Cc1cccc2ccccc12` it is “inactive”.
Consider `CC1CCC(CO)CC1` (stereo not given), for which the Potency result is “inactive”.
With `O=C1CCCCCCCCCCCCCCO1`, the Potency entry is “inactive”.
To `CCN1CCOCC1` belongs “inactive”; to `CC(=O)c1ccccc1[N+](=O)[O-]`, “inactive”.
To `CCO[Si](OCC)(OCC)c1ccccc1` belongs “inactive”; to `C=CCCCCCCCCC(=O)OCC`, “inactive”.
The entry for `CCCC(C)C(=O)OCC` (stereo not given) is “inactive”.
Take `CCOC(=O)COC(=O)c1ccccc1C(=O)OCC`: the Potency result is “inactive”.
Regarding `CCC(C)(CN(C)C)OC(=O)c1ccccc1` (stereo not given), the Potency entry is “inactive”.
To `CC(=O)OCC(=O)[C@@]1(O)[C@H](C)C[C@H]2[C@@H]3CCC4=CC(=O)C=C[C@]4(C)[C@@]3(F)[C@@H](O)C[C@@]21C` belongs “inactive”.
The entry for `C=CCOCC(O)CO` (stereo not given) is “inactive”; for `Cc1ccc(-c2ncc(Cl)cc2-c2ccc(S(C)(=O)=O)cc2)cn1` it is “inactive”; for `CC1=C(C/C=C(\C)CCC[C@H](C)CCC[C@H](C)CCCC(C)C)C(=O)c2ccccc2C1=O` it is “inactive”.
To `CCCCS(=O)(=O)N[C@@H](Cc1ccc(OCCCCC2CCNCC2)cc1)C(=O)O` belongs “inactive”; to `C=C(C)C(=O)OCCOCCOCCOCCOC(=O)C(=C)C`, “inactive”; to `Cc1onc(-c2c(Cl)cccc2Cl)c1C(=O)Cl`, “inactive”.
`CC[N+](CC)(CC)CCOc1cccc(OCC[N+](CC)(CC)CC)c1OCC[N+](CC)(CC)CC`: the Potency result is “inactive”.
`O=S(=O)(O)c1cc(O)c(O)c(S(=O)(=O)O)c1`: the Potency entry was “inactive”.
As for `CCOC(=O)OC(C)OC1=C(C(=O)Nc2ccccn2)N(C)S(=O)(=O)c2ccccc21` (stereo not given), the Potency entry is “inactive”.
To `C[N+]12CCC(CC1)C(OC(=O)C(O)(c1ccccc1)c1ccccc1)C2` (stereo not given) belongs “inactive”; to `CC(C)NNC(=O)c1ccncc1`, “inactive”.
To `CN(C)CCCN(C)CCCN(C)C` belongs “inactive”; to `[K+]`, “inactive”.
Consider `CO[Si](C)(OC)c1ccccc1`, for which the Potency entry was “inactive”.
Consider `C[N+]1(C)[C@@H]2CC(OC(=O)[C@H](CO)c3ccccc3)C[C@H]1[C@@H]1O[C@@H]12` (stereo not given in full), for which the Potency entry is “inactive”.
For the compound `O=C(O)Cc1csc(-c2ccc(Cl)cc2)n1`, the Potency entry was “inactive”.
Regarding `CC(C)(CCC(=O)O)C(=O)O`, the Potency result is “inactive”.
Take `CN1CCC(=C2c3ccccc3CCc3cccnc32)CC1`: the Potency result is “inactive”.
To `C[C@H]1C[C@H]2[C@@H]3CCC4=CC(=O)C=C[C@]4(C)[C@H]3C(=O)C[C@]2(C)[C@@]1(O)C(=O)CO` belongs “inactive”.
The entry for `COCCOC[C@H](CC1(C(=O)NC2CCC(C(=O)O)CC2)CCCC1)C(=O)Oc1ccc2c(c1)CCC2` (stereo not given in full) is “inactive”; for `CC(C)(C)C(=O)c1ccccc1` it is “inactive”; for `CCNS(=O)(=O)c1ccc(C)cc1` it is “inactive”.
To `CCOC(=O)c1ccccc1` belongs “inactive”; to `CCCO[Si](OCCC)(OCCC)OCCC`, “inactive”.

The values above are taken from PubChem BioAssay (Tox21).
